# Measurements: ChEMBL document CHEMBL2218924, “A broad activity screen in support of a chemogenomic map for kinase signalling research and drug discovery” (Biochem J, 2013)
# Experiments:
# [1] = target: T1, Serine/threonine-protein kinase TBK1 (Homo sapiens) (UniProt Q9UHD2); settings: at 10 µM
# T1 sequence (whole entry): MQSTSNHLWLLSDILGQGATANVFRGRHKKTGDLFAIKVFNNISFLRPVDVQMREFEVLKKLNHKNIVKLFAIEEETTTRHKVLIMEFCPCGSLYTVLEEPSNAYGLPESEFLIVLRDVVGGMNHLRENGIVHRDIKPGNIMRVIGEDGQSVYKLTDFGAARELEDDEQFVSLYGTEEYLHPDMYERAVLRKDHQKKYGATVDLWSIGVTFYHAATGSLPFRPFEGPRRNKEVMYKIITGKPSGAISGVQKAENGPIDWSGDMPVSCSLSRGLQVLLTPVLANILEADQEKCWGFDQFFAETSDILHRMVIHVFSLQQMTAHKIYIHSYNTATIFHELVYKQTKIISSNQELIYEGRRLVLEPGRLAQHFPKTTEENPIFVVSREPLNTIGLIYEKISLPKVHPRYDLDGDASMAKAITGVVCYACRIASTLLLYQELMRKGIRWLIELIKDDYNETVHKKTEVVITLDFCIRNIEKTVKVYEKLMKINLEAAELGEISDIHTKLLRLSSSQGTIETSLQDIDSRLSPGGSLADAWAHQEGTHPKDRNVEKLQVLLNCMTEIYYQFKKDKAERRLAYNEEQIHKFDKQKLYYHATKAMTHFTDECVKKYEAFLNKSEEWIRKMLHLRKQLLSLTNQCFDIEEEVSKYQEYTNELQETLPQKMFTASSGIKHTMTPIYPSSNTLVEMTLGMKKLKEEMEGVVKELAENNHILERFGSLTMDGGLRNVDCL
# [2] = target: T2, TGF-beta receptor type-1 (Homo sapiens) (UniProt P36897); settings: at 1 µM
# T2 sequence (whole entry): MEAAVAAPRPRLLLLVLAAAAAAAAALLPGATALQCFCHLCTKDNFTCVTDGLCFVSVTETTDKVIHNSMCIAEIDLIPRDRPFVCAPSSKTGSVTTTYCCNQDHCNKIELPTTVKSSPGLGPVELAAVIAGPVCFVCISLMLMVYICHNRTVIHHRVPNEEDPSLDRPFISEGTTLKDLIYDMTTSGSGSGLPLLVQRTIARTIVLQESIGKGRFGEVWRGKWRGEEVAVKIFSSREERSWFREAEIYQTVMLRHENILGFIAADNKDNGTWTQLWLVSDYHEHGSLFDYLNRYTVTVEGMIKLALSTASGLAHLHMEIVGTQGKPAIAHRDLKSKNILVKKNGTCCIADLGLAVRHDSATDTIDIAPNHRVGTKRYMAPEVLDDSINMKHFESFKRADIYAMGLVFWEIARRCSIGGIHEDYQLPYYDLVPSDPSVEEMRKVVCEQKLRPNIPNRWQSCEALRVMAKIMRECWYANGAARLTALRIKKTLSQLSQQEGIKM
# [3] = target: T2, TGF-beta receptor type-1 (Homo sapiens); settings: at 10 µM
# [4] = target: Insulin-like growth factor 1 receptor (Homo sapiens) (UniProt P08069); settings: at 1 µM
# [5] = target: Insulin-like growth factor 1 receptor (Homo sapiens) (UniProt P08069); settings: at 10 µM
# [6] = target: T3, Inhibitor of nuclear factor kappa-B kinase subunit alpha (Homo sapiens) (UniProt O15111); settings: at 1 µM
# T3 sequence (whole entry): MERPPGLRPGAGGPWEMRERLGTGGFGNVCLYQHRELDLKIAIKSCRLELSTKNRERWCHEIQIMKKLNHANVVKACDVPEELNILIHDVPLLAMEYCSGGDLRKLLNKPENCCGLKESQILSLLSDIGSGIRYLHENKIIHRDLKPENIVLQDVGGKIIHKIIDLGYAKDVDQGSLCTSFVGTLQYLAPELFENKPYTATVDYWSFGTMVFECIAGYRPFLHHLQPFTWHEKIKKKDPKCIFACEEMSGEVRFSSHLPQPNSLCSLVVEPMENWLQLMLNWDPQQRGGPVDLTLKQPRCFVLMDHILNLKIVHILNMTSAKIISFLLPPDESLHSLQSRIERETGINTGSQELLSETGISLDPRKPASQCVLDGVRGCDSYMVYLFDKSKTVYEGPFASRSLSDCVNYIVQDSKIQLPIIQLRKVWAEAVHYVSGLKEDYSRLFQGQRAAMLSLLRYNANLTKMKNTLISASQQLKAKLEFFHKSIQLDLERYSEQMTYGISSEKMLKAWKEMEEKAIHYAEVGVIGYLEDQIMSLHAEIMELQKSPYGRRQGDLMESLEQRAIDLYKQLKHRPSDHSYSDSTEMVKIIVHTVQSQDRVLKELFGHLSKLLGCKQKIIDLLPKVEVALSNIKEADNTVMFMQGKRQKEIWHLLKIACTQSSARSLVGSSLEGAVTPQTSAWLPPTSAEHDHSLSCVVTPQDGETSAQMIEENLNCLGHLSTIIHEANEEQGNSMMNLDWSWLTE
# [7] = target: T3, Inhibitor of nuclear factor kappa-B kinase subunit alpha (Homo sapiens); settings: at 10 µM
# [8] = target: T4, Inhibitor of nuclear factor kappa-B kinase subunit beta (Homo sapiens) (UniProt O14920); settings: at 1 µM
# T4 sequence (whole entry): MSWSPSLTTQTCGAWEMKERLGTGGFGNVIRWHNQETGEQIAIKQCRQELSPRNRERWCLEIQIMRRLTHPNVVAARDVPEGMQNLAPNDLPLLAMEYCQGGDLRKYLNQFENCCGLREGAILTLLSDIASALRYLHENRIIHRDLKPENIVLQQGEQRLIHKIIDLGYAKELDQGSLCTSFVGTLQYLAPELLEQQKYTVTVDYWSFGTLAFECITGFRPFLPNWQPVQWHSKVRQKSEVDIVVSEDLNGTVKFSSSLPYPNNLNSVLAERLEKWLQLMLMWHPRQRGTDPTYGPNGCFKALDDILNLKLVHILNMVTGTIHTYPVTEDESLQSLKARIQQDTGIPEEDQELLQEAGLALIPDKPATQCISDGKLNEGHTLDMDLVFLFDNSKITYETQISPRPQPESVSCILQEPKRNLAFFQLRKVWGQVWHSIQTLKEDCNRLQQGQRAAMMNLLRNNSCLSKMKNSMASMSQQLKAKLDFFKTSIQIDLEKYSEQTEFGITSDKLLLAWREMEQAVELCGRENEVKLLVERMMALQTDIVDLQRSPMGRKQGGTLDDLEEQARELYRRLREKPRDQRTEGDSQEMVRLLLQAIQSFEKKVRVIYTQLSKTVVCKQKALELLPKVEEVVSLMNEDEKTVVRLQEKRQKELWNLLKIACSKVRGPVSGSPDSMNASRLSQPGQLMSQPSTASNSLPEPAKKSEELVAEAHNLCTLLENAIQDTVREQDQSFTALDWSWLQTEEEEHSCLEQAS
# [9] = target: T4, Inhibitor of nuclear factor kappa-B kinase subunit beta (Homo sapiens); settings: at 10 µM
# [10] = target: Insulin receptor (Homo sapiens) (UniProt P06213); settings: at 1 µM
# Chain of Insulin receptor (Homo sapiens) (P06213 28-758 limits assumed): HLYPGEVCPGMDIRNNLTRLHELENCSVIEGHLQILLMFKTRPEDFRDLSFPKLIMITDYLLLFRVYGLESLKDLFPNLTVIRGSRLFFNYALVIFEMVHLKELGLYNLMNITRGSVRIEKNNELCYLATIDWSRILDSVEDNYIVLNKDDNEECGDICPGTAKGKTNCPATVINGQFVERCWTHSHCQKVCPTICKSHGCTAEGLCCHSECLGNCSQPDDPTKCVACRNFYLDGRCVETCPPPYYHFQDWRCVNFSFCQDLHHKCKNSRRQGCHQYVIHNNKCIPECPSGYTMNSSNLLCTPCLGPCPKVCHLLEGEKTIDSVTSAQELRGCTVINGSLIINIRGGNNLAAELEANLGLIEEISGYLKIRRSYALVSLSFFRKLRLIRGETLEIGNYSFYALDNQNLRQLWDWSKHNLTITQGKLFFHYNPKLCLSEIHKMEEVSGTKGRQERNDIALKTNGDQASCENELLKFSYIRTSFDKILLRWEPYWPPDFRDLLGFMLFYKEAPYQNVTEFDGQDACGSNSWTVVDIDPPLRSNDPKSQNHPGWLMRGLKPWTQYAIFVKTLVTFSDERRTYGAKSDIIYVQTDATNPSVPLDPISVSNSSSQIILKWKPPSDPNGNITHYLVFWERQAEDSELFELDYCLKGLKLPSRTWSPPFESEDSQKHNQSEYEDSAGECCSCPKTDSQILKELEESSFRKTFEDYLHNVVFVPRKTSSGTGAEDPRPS
# Chain of Insulin receptor (Homo sapiens) (P06213 763-1382 limits assumed): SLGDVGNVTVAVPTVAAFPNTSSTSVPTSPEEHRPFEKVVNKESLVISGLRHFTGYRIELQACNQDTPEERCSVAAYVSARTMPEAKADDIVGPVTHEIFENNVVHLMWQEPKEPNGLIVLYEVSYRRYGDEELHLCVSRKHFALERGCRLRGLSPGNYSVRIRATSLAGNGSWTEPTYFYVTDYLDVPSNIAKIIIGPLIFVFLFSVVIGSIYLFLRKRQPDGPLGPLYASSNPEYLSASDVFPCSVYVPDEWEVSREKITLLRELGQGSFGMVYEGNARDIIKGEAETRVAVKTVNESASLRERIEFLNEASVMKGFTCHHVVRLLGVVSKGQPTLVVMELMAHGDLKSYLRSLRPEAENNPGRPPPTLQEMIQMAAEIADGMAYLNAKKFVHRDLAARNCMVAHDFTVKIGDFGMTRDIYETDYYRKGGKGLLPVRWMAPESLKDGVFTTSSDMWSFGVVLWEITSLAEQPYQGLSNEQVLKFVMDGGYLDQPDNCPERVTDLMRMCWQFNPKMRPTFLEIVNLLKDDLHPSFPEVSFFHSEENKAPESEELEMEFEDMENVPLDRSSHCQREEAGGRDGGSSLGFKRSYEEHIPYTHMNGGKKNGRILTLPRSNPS
# Chain of Insulin-like growth factor 1 receptor (Homo sapiens) (P08069 31-736 limits assumed): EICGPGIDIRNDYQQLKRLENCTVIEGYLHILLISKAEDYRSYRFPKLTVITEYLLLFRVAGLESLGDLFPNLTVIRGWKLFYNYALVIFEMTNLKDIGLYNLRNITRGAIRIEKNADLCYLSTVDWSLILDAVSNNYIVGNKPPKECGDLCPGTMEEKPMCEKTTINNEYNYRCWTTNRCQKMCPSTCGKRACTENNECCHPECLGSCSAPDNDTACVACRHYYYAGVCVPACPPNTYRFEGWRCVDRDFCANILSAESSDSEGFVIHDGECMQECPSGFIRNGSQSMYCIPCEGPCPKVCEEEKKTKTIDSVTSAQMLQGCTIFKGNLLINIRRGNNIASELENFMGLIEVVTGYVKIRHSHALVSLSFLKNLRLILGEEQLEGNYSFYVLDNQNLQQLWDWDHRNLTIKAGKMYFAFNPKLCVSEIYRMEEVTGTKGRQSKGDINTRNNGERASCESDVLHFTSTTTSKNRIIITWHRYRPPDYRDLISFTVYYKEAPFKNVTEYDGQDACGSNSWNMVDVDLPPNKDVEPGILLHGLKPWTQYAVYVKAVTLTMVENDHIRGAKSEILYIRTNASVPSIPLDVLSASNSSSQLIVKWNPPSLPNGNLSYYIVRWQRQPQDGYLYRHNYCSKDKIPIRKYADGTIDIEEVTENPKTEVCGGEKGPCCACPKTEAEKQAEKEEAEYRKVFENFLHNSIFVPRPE
# Chain of Insulin-like growth factor 1 receptor (Homo sapiens) (P08069 741-1367 limits assumed): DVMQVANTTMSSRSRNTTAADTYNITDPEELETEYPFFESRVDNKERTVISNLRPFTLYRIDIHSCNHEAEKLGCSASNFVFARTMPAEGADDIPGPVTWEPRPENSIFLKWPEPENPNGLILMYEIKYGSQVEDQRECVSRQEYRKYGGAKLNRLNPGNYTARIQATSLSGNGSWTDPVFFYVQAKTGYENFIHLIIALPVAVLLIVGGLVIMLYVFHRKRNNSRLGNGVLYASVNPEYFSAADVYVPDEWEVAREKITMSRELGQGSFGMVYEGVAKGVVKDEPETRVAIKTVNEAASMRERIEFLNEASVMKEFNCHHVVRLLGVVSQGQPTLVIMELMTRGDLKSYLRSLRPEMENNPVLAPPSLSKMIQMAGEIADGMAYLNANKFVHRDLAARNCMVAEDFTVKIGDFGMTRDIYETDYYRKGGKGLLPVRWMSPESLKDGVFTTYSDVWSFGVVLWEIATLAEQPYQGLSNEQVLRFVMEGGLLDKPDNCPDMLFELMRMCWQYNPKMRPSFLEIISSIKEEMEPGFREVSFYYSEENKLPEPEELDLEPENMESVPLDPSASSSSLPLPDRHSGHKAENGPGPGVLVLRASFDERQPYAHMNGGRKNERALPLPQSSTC
smiles,measurement,setting,value
COc1ccc(S(=O)(=O)N(CCO)c2ccccc2CN(C)C/C=C/c2ccc(Cl)cc2)cc1,residual activity,[1],56%
same,residual activity,[2],97%
same,residual activity,[3],92%
same,residual activity,[4],94%
same,residual activity,[5],93%
same,residual activity,[6],117%
same,residual activity,[7],108%
same,residual activity,[8],115%
same,residual activity,[9],110%
same,residual activity,[10],91%
